Source: PubChem BioAssay (EPA / NIEHS)
Calls of active or inactive are those of the source. How the source made its calls: active means hit-call score of the fitted dose curve at least 0.9, where 1 is the maximum; inactive means score below 0.9.

What was measured:
[1] = target: Paired box protein Pax-6 (Homo sapiens) (UniProt P26367); assay: ATG_Pax6_CIS: Attagene CIS-FACTORIAL HepG2 Assay for human Paired Box 6 (PAX6) (AID 2282956); conditions: HepG2 CIS-FACTORIAL PAX6 reporter transcription, RNA readout; actives raise or lower the signal
Sequence of Paired box protein Pax-6 (Homo sapiens) (P26367 whole entry, looked up): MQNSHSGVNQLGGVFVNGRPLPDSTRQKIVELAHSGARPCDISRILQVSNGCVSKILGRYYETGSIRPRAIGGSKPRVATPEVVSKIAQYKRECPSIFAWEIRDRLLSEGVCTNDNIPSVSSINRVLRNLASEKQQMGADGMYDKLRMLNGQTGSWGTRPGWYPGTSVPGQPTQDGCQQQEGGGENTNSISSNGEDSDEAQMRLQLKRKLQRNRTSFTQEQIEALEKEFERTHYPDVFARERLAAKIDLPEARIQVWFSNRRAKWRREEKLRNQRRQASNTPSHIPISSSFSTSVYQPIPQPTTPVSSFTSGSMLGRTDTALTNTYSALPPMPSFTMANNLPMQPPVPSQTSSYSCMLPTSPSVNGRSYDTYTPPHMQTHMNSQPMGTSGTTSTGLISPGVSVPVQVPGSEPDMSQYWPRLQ
Outline: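 HepG2 cells transiently transfected with cis-promoter-driven multiplexed reporter units sensing endogenous transcription factor activity; 24 h chemical exposure. Reporter mRNA quantified by RT-PCR, 6-FAM labelling, HpaI digestion and capillary electrophoresis; bidirectional fit versus DMSO baseline.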

[2] = ATG_PXRE_CIS: Attagene CIS-FACTORIAL HepG2 Assay for human Pregnane X Receptor Element (PXRE) (AID 2282957); conditions: HepG2 Attagene CIS-FACTORIAL PXRE reporter, mRNA; actives raise or lower the signal
Outline: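 HepG2 cells transiently transfected with cis-regulated multiple reporter transcription units; endogenous factor activity measured as reporter mRNA 24 h after dosing. RT-PCR, fluorescent primer extension, HpaI digestion, capillary electrophoresis; bidirectional fit versus DMSO baseline.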

[3] = ATG_RORE_CIS: Attagene CIS-FACTORIAL HepG2 Assay for human RAR-related Orphan Receptor Element (RORE) (AID 2282959); conditions: HepG2 Attagene cis-factorial RORE reporter, mRNA; actives raise or lower the signal
Outline: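 Fluorescence intensity of reporter-specific cDNA fragments, separated by capillary electrophoresis, gives the signal. Source: HepG2 liver cells transiently transfected with cis-element reporters and exposed 24 h; DMSO-normalized bidirectional fit.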

[4] = ATG_Sox_CIS: Attagene CIS-FACTORIAL HepG2 Assay for human SRY-box transcription factor (SOX) (AID 2282960); conditions: HepG2 Attagene cis-factorial SOX reporter, mRNA; actives raise or lower the signal
Outline: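 After 24 h of chemical treatment, transfected HepG2 reporter cells are lysed for total RNA. Transcript levels come from RT-PCR with labelled primer extension and capillary electrophoresis, analysed bidirectionally versus DMSO.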

[5] = ATG_SREBP_CIS: Attagene CIS-FACTORIAL HepG2 Assay for human Sterol Regulatory Element Binding (SREBP) (AID 2282962); conditions: HepG2 Attagene cis-factorial SREBP reporter, mRNA; actives raise or lower the signal
Outline: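 HepG2 cells transiently transfected with multiplexed cis-promoter reporter units sensing endogenous transcription factors; reporter mRNA measured 24 h after dosing by RT-PCR, 6-FAM labeling, HpaI digestion and capillary electrophoresis. Bidirectional fit versus DMSO.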

[6] = target: Signal transducer and activator of transcription 3 (Homo sapiens) (UniProt P40763); assay: ATG_STAT3_CIS: Attagene CIS-FACTORIAL HepG2 Assay for human Signal Transducer and Activator of Transcription 3 (STAT3) (AID 2282963); conditions: HepG2, Attagene cis-factorial STAT3 reporter transcription; actives raise or lower the signal
Sequence of Signal transducer and activator of transcription 3 (Homo sapiens) (P40763 whole entry, looked up): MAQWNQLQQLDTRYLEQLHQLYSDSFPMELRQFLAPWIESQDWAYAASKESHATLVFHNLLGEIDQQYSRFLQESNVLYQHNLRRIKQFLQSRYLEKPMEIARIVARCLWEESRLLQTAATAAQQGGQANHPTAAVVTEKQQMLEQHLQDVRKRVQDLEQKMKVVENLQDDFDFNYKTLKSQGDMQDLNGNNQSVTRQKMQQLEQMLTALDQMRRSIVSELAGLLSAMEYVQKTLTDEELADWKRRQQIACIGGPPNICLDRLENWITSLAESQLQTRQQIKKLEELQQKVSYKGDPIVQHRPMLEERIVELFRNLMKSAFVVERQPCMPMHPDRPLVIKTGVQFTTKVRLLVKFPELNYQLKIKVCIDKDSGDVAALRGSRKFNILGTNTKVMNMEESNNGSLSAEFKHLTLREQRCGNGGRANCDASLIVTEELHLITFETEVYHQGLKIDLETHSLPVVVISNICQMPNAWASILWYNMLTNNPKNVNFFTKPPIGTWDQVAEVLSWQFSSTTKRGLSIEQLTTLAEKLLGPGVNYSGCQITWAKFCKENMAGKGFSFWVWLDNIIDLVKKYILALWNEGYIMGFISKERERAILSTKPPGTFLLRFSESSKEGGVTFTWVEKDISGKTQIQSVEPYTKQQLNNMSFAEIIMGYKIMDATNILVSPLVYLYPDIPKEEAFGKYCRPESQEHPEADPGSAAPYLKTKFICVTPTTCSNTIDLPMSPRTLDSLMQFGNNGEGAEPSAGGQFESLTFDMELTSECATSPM
Outline: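 Transcript-level reporter assay. HepG2 transient MRTU transfection, 24 h exposure, fluorescence detection after RT-PCR and CE; DMSO baseline.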

[7] = ATG_TA_CIS: Attagene CIS-FACTORIAL HepG2 Assay for human TA Basal Promoter (AID 2282964); conditions: HepG2 Attagene CIS-factorial TA basal promoter reporter; actives raise or lower the signal
Outline: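 Background internal-marker endpoint from a 52-component HepG2 cis-reporter panel. Cells treated 24 h; reporter transcripts quantified via RT-PCR and CE fluorescence against DMSO baseline.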

[8] = ATG_TCF_b_cat_CIS: Attagene CIS-FACTORIAL HepG2 Assay for human T-Cell-Factor with beta-catenin (TCF/b-cat) (AID 2282965); conditions: HepG2 TCF/beta-catenin cis-reporter transcription, actives raise or lower the signal
Outline: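 Using capillary electrophoresis as the read-out, labelled reporter cDNA fragments from transiently transfected HepG2 were sized and quantified. Exposure lasted 24 hours; activity in either direction was referenced to DMSO.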

[9] = target: Transcription factor Sp1 (Homo sapiens) (UniProt P08047); assay: ATG_Sp1_CIS: Attagene CIS-FACTORIAL HepG2 Assay for human Specificity Protein 1 (Sp1) (AID 2282961); conditions: HepG2 Sp1 cis-reporter transcription, actives raise or lower the signal
Sequence of Transcription factor Sp1 (Homo sapiens) (P08047 whole entry, looked up): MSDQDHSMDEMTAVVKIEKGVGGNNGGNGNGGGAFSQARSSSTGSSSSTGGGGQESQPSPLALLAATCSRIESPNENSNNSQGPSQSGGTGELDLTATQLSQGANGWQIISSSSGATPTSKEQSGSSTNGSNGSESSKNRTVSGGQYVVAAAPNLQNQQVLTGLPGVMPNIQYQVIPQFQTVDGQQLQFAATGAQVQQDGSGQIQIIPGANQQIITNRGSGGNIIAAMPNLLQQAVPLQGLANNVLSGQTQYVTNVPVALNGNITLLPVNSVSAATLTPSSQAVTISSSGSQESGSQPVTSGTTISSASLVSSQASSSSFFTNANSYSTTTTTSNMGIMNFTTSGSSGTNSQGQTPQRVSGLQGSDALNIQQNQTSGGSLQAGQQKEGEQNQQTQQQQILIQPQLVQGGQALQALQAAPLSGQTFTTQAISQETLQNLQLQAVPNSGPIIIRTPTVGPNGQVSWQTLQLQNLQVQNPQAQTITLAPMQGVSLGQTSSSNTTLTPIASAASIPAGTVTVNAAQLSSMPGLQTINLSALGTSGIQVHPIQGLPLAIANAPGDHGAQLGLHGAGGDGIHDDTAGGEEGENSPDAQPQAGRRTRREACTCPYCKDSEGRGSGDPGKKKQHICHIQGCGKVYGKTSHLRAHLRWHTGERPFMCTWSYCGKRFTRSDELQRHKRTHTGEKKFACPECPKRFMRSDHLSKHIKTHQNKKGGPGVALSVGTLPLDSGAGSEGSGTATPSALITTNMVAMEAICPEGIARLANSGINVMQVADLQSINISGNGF
Outline: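 Sp1-driven reporter mRNA, read as capillary electrophoresis fluorescence after RT-PCR, in transiently transfected HepG2 cells dosed for 24 h; signal change in either direction relative to DMSO.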

Measured: AC50

COc1cccc(-c2ccc(/C=C\CN3CCCCCC3)cc2Cl)c1
active: [2] 3.67 µM | [5] 20.5 µM
not listed: [9]
inactive: all other assays above

Cn1cnc([N+](=O)[O-])c1Sc1ncnc2nc[nH]c12
not listed: [9]
inactive: all other assays above

CC(=O)c1ccc2c(c1)[C@H](NC(=O)c1ccc(F)cc1)[C@@H](O)C(C)(C)O2
active: [2] 12.4 µM
not listed: [9]
inactive: all other assays above

COC(=O)c1ccccc1O
not listed: [9]
inactive: all other assays above

O=C(CCCCCCCCc1cccnc1)N1CCC(C=C(c2ccccc2)c2ccccc2)CC1
inactive: [4]
active: [1] 9.32 µM | [2] 0.438 µM | [9] 8.56 µM | [5] 8.12 µM | [6] 19.5 µM | [7] 16.1 µM | [8] 8.08 µM

CCOC(=O)c1ccc(C2CCC(NC[C@H](O)COc3ccc(O)c(NS(C)(=O)=O)c3)CC2)cc1 (stereo partly specified)
active: [1] 46.5 µM | [8] 48.3 µM
not listed: [3] | [9]
inactive: all other assays above

COCCOc1cc2cc(C(=O)NC3CCN(C(C)C)CC3)n(CC(=O)Nc3ccc(Cl)cn3)c2cn1
inactive: [6] | [7]
active: [1] 124 µM | [2] 144 µM | [4] 135 µM | [5] 26.5 µM | [8] 108 µM

C1N2CN3CN1CN(C2)C3
not listed: [9]
inactive: all other assays above

O=C(NS(=O)(=O)/C=C/c1ccccc1)c1ccc(F)cc1Cl
active: [2] 34.9 µM
not listed: [9]
inactive: all other assays above

CCN(C(=O)c1cc(C)cc(OC[C@H](C)Nc2ccncc2)c1)C(C)C
active: [2] 4.97 µM | [5] 18.2 µM
not listed: [3] | [9]
inactive: all other assays above

CCOCCO
not listed: [9]
inactive: all other assays above

Cn1c(=O)c2c(ncn2C)n(C)c1=O
not listed: [9]
inactive: all other assays above

C[C@](N)(Cc1ccc(O)c(O)c1)C(=O)O
not listed: [3]
inactive: all other assays above

COC(=O)c1c(Cl)c(Cl)c(C(=O)OC)c(Cl)c1Cl
active: [2] 25.8 µM
not listed: [9]
inactive: all other assays above

O=C1CCC(N2C(=O)c3ccccc3C2=O)C(=O)N1 (stereo unspecified)
not listed: [3] | [9]
inactive: all other assays above

CC(C)=CCC/C(C)=C/CO
not listed: [9]
inactive: all other assays above

CN(C)c1ccc(N=NS(=O)(=O)O)cc1
active: [3] 38.6 µM
not listed: [9]
inactive: all other assays above

CC(O)CN(CCN(CC(C)O)CC(C)O)CC(C)O (stereo unspecified)
not listed: [9]
inactive: all other assays above

CC[C@H]1OC(=O)[C@H](C)[C@@H](O[C@H]2C[C@@](C)(OC)[C@@H](O)[C@H](C)O2)[C@H](C)[C@@H](O[C@@H]2O[C@H](C)C[C@H](N(C)C)[C@H]2O)[C@](C)(O)C[C@@H](C)C(=O)[C@H](C)[C@@H](O)[C@]1(C)O
not listed: [9]
inactive: all other assays above

COC(=O)CC(=O)OC
not listed: [3] | [9]
inactive: all other assays above

CC(C)=CCC/C(C)=C\CO
active: [2] 7.34 µM
not listed: [9]
inactive: all other assays above

Cc1ccc(S(=O)(=O)O)cc1C
not listed: [3]
inactive: all other assays above

O=P(OC(CCl)CCl)(OC(CCl)CCl)OC(CCl)CCl
active: [1] 46.9 µM | [2] 0.371 µM | [5] 24.4 µM | [6] 188 µM | [8] 100 µM
inactive: [4] | [7]

CCC(C)(C)C(=O)O[C@H]1C[C@@H](C)C=C2C=C[C@H](C)[C@H](CC[C@@H]3C[C@@H](O)CC(=O)O3)[C@H]21
active: [5] 0.0317 µM
not listed: [2]
inactive: all other assays above
